AMA1-RON2 inh: inhibitors of Plasmodium falciparum AMA1-RON2 interaction | Potency, µM (highest dose often 58.2 µM), usual class: inhibitors | actives 0.2% (n = 360,000) | AID 720542 | AlphaScreen AMA1-biotinylated RON2 peptide binding; further: nearly all actives have a fitted effect of over 45% in size
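AMA1 (3D7) with his tag at 25 nM final met compounds first, then biotinylated RON2 peptide at 25 nM; detection used donor plus acceptor beads, 10 µg/mL apiece, read by AlphaScreen after 30 min at room temperature.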
Giardia FBPA inh: inhibitors of Giardia lamblia fructose-1,6-bisphosphate aldolase. Potency, µM (highest dose often 59.6 µM), actives largely listed as inhibitors. actives 0.71% (n = 290,000). purified Giardia FBPA. AID 2451. A8B2U2; further: nearly all actives have a fitted effect of over 55% in size
Target sequence (A8B2U2 whole entry, looked up): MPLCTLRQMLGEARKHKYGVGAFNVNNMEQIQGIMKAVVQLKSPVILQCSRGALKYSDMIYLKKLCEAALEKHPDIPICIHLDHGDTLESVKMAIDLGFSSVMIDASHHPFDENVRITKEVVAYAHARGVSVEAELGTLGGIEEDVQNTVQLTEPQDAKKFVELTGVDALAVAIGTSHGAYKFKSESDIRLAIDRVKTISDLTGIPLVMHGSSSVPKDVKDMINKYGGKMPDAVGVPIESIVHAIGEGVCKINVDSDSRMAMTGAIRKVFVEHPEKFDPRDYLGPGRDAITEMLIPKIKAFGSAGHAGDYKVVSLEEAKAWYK
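40 nM FBPA preincubated 10 min at RT with compound (up to 57.5 uM final), then substrate plus GAPDH/TPI/NAD/arsenate coupling and diaphorase/resazurin added. Fluorescence read after 20 min at RT, 525/598 nm.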
AmpC inh no detg: inhibitors of E. coli AmpC beta-lactamase without detergent | Potency, µM (top dose mostly 57.1 µM), actives largely listed as inhibitors | P00811 | AmpC nitrocefin hydrolysis, absorbance 480 nm, 0.0001% Triton | actives 0.52% (n = 330,000) | AID 485341; further: nearly all actives have a fitted effect of over 20% in size
Target sequence (P00811 whole entry, looked up): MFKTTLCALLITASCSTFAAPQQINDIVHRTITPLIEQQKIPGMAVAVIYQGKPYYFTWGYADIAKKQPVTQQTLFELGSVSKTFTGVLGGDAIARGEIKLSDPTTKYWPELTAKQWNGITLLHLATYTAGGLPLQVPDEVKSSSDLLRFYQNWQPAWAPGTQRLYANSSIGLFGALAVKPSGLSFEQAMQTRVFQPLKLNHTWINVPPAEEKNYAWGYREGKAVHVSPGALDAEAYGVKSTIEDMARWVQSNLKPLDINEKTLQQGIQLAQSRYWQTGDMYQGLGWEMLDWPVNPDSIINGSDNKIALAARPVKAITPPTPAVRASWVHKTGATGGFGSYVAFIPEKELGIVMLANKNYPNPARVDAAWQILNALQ
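20 mM phosphate pH 7.0 + 0.01% (detergent screen) or 0.0001% Triton X-100; 5.3 nM AmpC reagent; cpd preinc 15 min RT; nitrocefin (800 uM stock) to start; A480 q20 s × 4 min; Activity was normalised to no-enzyme and no-compound control wells.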
AmpC detergent: AmpC beta-lactamase inhibition with detergent present; P00811; AmpC hydrolysis of nitrocefin, absorbance 480 nm, 0.01% Triton; Potency, µM (doses to about 114 µM), usual class: inhibitors; actives 0.041% (n = 370,000); AID 485294; further: nearly all actives have a fitted effect of over 25% in size
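AmpC (5.3 nM in the dispensed reagent) in 20 mM phosphate pH 7.0 with 0.01% (detergent screen) or 0.0001% Triton X-100 was preincubated with compounds for 15 min at room temperature. Nitrocefin was then added from an 800 uM solution, and hydrolysis was followed at 480 nm.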
A number is an active result; . = inactive; ? = inconclusive; / = no result shown; [ ] = another dose, or the depositor's remark. In the library only some 1.1% were active in any assay of this set; here they are far more common. The call rests on the fitted dose curve; in most records, active means well fitted curve in the direction sought with a large enough effect; inconclusive means small, poorly fitted or top-dose-only effect, or another doubt; inactive means no such curve, though single readings can be large; an effect the other way counts as inactive or inconclusive.

SMILES	AMA1-RON2 inh	Giardia FBPA inh	AmpC inh no detg	AmpC detergent
COC(=O)[C@@]12C[C@@H](CC(=O)NCC34CC5CC(CC(C5)C3)C4)C(=O)N(CCc3ccc(OC)c(OC)c3)C1=CCC(C)(C)C2	.	/	/	/
O=c1c(-c2ccc(Cl)cc2)nc2cncnc2n1Cc1ccccc1Cl	/	.	/	/
NS(=O)(=O)c1ccc(O)c(N2C(=O)c3cccc4c(C(=O)c5ccccc5)ccc(c34)C2=O)c1	/	.	10µM	.
Cc1nn(-c2ccccn2)c2c1C(=O)C(Br)CC2 (centres undefined)	.	5µM	.	.
O=C(NCC(c1ccco1)N1CCc2ccccc21)C(=O)Nc1ccccc1F (centres undefined)	?	/	.	.
CC(C)CC(CSc1ccc(Br)cc1)N1CCN(CC(C)C)CCC1=O (centres undefined)	/	.	/	/
O=[N+]([O-])c1ccccc1/C=N\N1CCN(Cc2ccccc2Cl)CC1	20µM	.	.	?
Cc1[nH]nc(C(F)(F)F)c1N=NN1CCOCC1	.	/	/	/
Cc1ccc(NC(=O)CN(C)S(=O)(=O)c2cccc3nsnc23)cc1	.	.	0.16µM	.
COc1ccc(/C=C/C(=O)c2ccc(O)cc2)cc1COc1ccc(F)cc1	.	.	11µM	.
CN(C)c1ccc(CNC(=O)C2(C)Cc3c(-c4cccc(C(F)(F)F)c4)ccnc3O2)cc1 (centres undefined)	25.1µM	/	/	/
CCOc1cc(/C=N/Nc2nc(=O)[nH]nc2C)ccc1O	.	?	.	.
COc1cc(N(C)C)ccc1C=c1c2ccccc2n2c1cc(-c1ccccc1)[n+]2C	13µM	/	/	/
O=C(O)CCNc1cc2ccccc2cc1C(=O)O	.	4.46µM	.	?
Cn1c(SCC(=O)Nc2ccccc2F)nnc1-c1cccnc1	.	.	.	?
COC(=O)C1C(=O)c2c([nH]c(C(=O)OC3CCCC3C)c2C)CC1C (centres undefined)	.	.	7.08µM	?
Cc1[nH]n(-c2ncc(-c3ccc(Cl)cc3)s2)c(=O)c1C(c1ccc(Cl)cc1)C(C#N)C#N (centres undefined)	.	.	39.8µM	.
O=C(NC(=S)Nn1cnnc1)c1ccccc1Cl	.	?	.	.
CCc1ccc(NC(=O)Cn2cc(S(=O)(=O)c3ccc(F)cc3)c(=O)c3cc(OC)ccc32)cc1	/	/	/	.
COc1ccc(F)cc1CN1CCN(C(=O)c2ccc(S(=O)(=O)N3CCCCCC3)cc2)CC1	.	/	/	/
O=C(NCc1cccs1)c1cc(-c2cccs2)on1	.	.	.	.
Cc1cc(=O)oc2cc(OCc3ccc(C(=O)OCC(=O)Nc4ccccc4OC(F)F)cc3)ccc12	?	.	22.4µM	.
Cc1ccc(S(=O)(=O)/N=C2\C=C(Nc3cccc(C(=O)O)c3)C(=O)c3ccccc32)cc1	.	0.251µM	.	.
COc1ccccc1C(CCNCc1ccc(N(C)C)cc1)c1ccc(OC(C)C)cc1 (centres undefined)	8.91µM	.	.	.
Cc1nc2cc(-c3ccccc3)nn2c(C)c1CCC(=O)N1CCN(c2ccc(F)cc2)CC1	/	/	/	.
SMILES	AMA1-RON2 inh	Giardia FBPA inh	AmpC inh no detg	AmpC detergent
O=C1NC(=Nc2ccc(O)cc2)S/C1=C\C=C\c1ccco1	.	.	18µM	.
CCCCCCn1c(=O)c(F)cn(Cc2ccc(OC)c([N+](=O)[O-])c2)c1=O	.	.	0.14µM	.
CC1(C)CC2CC(C)(CN2Cc2c(O)ccc3ccccc23)C1 (centres undefined)	.	?	11.2µM	.
COC(=O)c1sc(NC(=O)c2cc(-c3ccccc3)nc3ccccc23)c(C#N)c1C	.	1.41µM	.	56.2µM
COc1cccc(C(=O)/C=C/c2ccc(N3CCCCC3)c([N+](=O)[O-])c2)c1	5µM	.	.	.
c1ccc(-c2cn(C[C@H]3CC[C@@H]([C@@H]4CC[C@H](Cn5cc(-c6ccccn6)nn5)O4)O3)nn2)nc1	1µM	.	.	.
CCN(CC)S(=O)(=O)c1cccc(NC(=O)COC(=O)c2n[nH]c(=O)c3ccccc23)c1	.	.	28µM	.
CCN(CC)C(=O)COC(=O)c1ccc(O)cc1	.	.	/	.
CCOc1ccc(C(=O)NC(=S)Nc2cccnc2)cc1	.	?	.	.
COc1ccc(C2=Nn3c(nnc3-c3cccc(OC)c3OC)SC2)cc1OC	/	.	/	/
CCOc1ccccc1NC(=O)C1CCCN(S(=O)(=O)c2cccc3cccnc23)C1 (centres undefined)	.	.	5.6µM	.
CCOC(=O)c1ccc(NC(=O)CN2Cc3ccccc3C2=O)cc1	/	/	/	.
CN(C)c1ccc(NC(=S)c2ccccn2)cc1	14.1µM	?	.	.
O=C(CSc1nnc(Nc2ccccc2F)s1)c1cc2ccccc2o1	.	.	35.5µM	.
Cc1noc(C)c1NC(=O)N(C)C[C@@H]1Oc2ccc(NC(=O)Cc3cn(C)c4ccccc34)cc2CC(=O)N([C@H](C)CO)C[C@@H]1C	.	/	.	/
O=[N+]([O-])c1ccccc1/C=N/N1CCN(Cc2ccccc2)CC1	28.2µM	.	.	.
O=NNc1nc2ccccc2n1Cc1ccccc1	.	?	.	.
Nc1cnccc1C(=O)O	.	12.6µM	.	.
COc1cc(OC)c(OC)cc1CNCCSc1nnnn1-c1ccccc1	/	/	/	.
c1ccc(CCNc2ccnc3cc4ccccc4cc23)cc1	.	?	18µM	.
COc1ccc(NC(=O)Cc2c[nH]c3ccccc23)cc1S(=O)(=O)N1CCCCC1	.	.	14µM	.
Cc1cc(C)c(S(=O)(=O)ON2C(=O)c3ccccc3C2=O)cc1C	.	.	.	50.1µM
CC(C)N(C(=O)COC(=O)c1ccc(O)cc1)C(C)C	.	.	3.98µM	.
COc1ccccc1N1CCN(C(=O)c2ccc3c(c2)N(Cc2cc(C)ccc2C)C(=O)c2ccccc2S3(=O)=O)CC1	/	/	/	.
Cn1c(=O)n(C)c2cc(CNCc3ccc(F)cc3)ccc21	/	/	/	.
SMILES	AMA1-RON2 inh	Giardia FBPA inh	AmpC inh no detg	AmpC detergent
COc1ccc(O[C@H]2C=C[C@@H](c3ccccc3)O[C@H]2COC(=O)CC/C(C)=N/OCC[C@@H]2C=C[C@H](OC(C)=O)[C@H](COC(C)=O)O2)cc1	/	.[12.9 µM]	/	/
NC(=O)c1sc2nc3c(c(-c4ccco4)c2c1N)CCC3	.	?	.	?
Nc1nc(=S)c2[nH]c(=S)[nH]c2[nH]1	.	/	/	/
COc1ccc(CCn2c(Br)nc3c2c(=O)[nH]c(=O)n3C)cc1	.	.	.	.
O=C(c1cc2ncc(CCCl)cn2n1)N1CCCCCC1	.	.	.	.
O=C(Nc1cccc(NC(=O)c2ccco2)c1)c1ccc2c(c1)OCO2	.	.	11.2µM	.
CC(C)=CCc1c2c(c3occ(-c4ccc(O)cc4)c(=O)c3c1O)C=CC(C)(C)O2	.	.	16µM	.
O=C(NC1CC1)c1ccc2snnc2c1	.	.	.	.

Screens: PubChem BioAssay, National Center for Advancing Translational Sciences (NCATS)
